The text below walks through data of PubChem BioAssay AID720504 (National Center for Advancing Translational Sciences (NCATS), 2013).

The structures appear in SMILES notation. The whole screen tested about 360,000 compounds, of which about 10,000 (2.8%) were called active. Another 4% or so got no clear call; they are omitted. Calls come from the whole dose curve; as a rule, active = well fitted inhibition curve with a large enough effect; inconclusive = small, poorly fitted or top-dose-only effect; inactive = flat fitted curve, though single readings scatter. The list comes from a sample in which actives are over-represented; it also holds similar structures and randomly drawn compounds.
% is set by controls: 0 for no effect and ±100 for the full control effect; potency is the fitted concentration of half-maximal effect.

Sequence of Serine/threonine-protein kinase PLK1 (Homo sapiens) (P53350 whole entry, looked up, the tested form may be a part): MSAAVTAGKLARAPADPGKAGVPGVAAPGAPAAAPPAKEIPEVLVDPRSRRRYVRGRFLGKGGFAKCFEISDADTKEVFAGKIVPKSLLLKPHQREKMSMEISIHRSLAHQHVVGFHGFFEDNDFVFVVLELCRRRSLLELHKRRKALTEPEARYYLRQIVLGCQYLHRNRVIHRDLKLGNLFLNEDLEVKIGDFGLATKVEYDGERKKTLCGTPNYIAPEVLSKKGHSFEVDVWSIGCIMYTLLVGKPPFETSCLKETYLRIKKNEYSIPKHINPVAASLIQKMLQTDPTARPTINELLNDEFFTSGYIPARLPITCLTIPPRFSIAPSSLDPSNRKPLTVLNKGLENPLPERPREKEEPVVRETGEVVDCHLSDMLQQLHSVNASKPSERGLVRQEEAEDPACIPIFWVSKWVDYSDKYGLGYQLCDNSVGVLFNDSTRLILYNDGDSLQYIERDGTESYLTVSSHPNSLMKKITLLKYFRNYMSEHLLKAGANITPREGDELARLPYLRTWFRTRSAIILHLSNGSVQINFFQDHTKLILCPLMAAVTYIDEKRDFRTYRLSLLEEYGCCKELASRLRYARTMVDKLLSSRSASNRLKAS

The assay has as its target Serine/threonine-protein kinase PLK1 (Homo sapiens) (UniProt P53350). Briefly: qHTS for Inhibitors of PLK1-PDB (polo-like kinase 1 - polo-box domain): Primary Screen. For max response, negative = inhibition: series mostly up to about 57 µM. Note: nearly all actives have a fitted effect of over 65% in size. To be noted: Plk1 PBD binding of FITC phosphopeptide, fluorescence polarization. A general note: qHTS replaces the single test concentration by a dilution series.
Take `CCCCNC(=O)C[C@@H]1C[C@@]2(C(=O)OCC)CCC=C2N(Cc2cccc3ccccc23)C1=O`: the max response, negative = inhibition was -0.117% (inactive).

For `COc1ccc(NC(=O)c2sc(=O)n(Cc3ccc(S(=O)(=O)N(C)C)cc3)c2C)cc1`, the max response, negative = inhibition was -0.145% (inactive).

Consider `CCOC(=O)c1sc(=S)n(-c2cccc(OC)c2)c1N`, for which the Potency is 14.1 µM (active).

Regarding `Cc1nc([N+](=O)[O-])nn1C12CC3CC(CC(Br)(C3)C1)C2`, the Potency is 4.74 µM (active).

Consider `CC1=NN(C(=O)Cc2ccc(C)cc2)C(O)(c2cccnc2)C1` (configuration not stated), for which the Potency was 23.8 µM (active).

For `O=C(Nc1ccncc1)Nc1ccc(F)cc1`, the max response, negative = inhibition was 2.49% (inactive).

Consider `Nc1nc(SCC(=O)Nc2ccc(Cl)cc2C(F)(F)F)n[nH]1`, for which the max response, negative = inhibition is -8.67% (inactive).

For `COc1ccc(CCN2CC(C(=O)OCC(=O)NCc3ccccc3Cl)CC2=O)cc1OC` (configuration not stated), the max response, negative = inhibition was -3.96% (inactive).

Turning to `CN1CCN(c2ccc3c(c2)OC[C@H](Cc2ccccc2)NS3(=O)=O)CC1`, the max response, negative = inhibition is 0.181% (inactive).

For `O=C(NC1CC1)C(Cc1ccccc1)NS(=O)(=O)c1ccccc1F` (configuration not stated), the Potency is 23.8 µM (active).

For `Cc1cccc(S(=O)(=O)N(C)C[C@@H]2OCc3cnnn3CCCC(=O)N([C@H](C)CO)C[C@@H]2C)c1`, the max response, negative = inhibition was -8.68% (inactive).

As to `Cc1ccc(CN2CC(N3CCC(Cc4ccccc4)CC3)CS2(=O)=O)cc1` (configuration not stated), the max response, negative = inhibition is -6.9% (inactive).

`COc1cccc(NC(=O)c2nn(C34CC5CC(CC(C5)C3)C4)cc2[N+](=O)[O-])c1`: the max response, negative = inhibition is 1.45% (inactive).

Turning to `CCCC1(C(=O)OCC)NC(c2ccc(N(C)C)cc2)C2C(=O)N(c3ccc4c(c3)OCCO4)C(=O)C21` (configuration not stated), the max response, negative = inhibition is 0.149% (inactive).

On to `COc1ccc(-c2[nH]nc3c2C(c2ccncc2)C(C#N)=C(N)O3)cc1` (configuration not stated), for which the max response, negative = inhibition is -28.1% (inactive).

Consider `Cc1ccc(-n2c(Cc3cccs3)nnc2SCC(=O)OC(C)C)cc1`, for which the max response, negative = inhibition is -2.98% (inactive).

`Cn1c(=O)[nH]c(=O)c2c1nc(N(CCO)Cc1ccccc1)n2Cc1ccccc1Cl`: the max response, negative = inhibition was -7.01% (inactive).

In the case of `COc1ccc(C(=O)CCc2ccccc2O)c(OC)c1`, the max response, negative = inhibition is -0.281% (inactive).

Turning to `OC[C@@H]1CN(Cc2cccs2)C[C@H](n2cnc3c(Nc4ccccc4)ncnc32)O1`, the max response, negative = inhibition was -1.6% (inactive).

For `COc1ccc(NC(=O)C2Cc3c(-c4cccc(NC(C)=O)c4)ccnc3O2)cc1OC` (configuration not stated), the max response, negative = inhibition is -15.4% (inactive).

On to `N#CCSc1ccccc1NC(=O)CN1C(=O)NC(CCc2ccccc2)C1=O` (configuration not stated), for which the max response, negative = inhibition is 1.14% (inactive).

As to `COC(=O)[C@@]1(Cc2ccc(F)cc2)[C@H]2c3cc(C(=O)N(C)C)n(CCc4c[nH]c5ccc(OC)cc45)c3C[C@H]2CN1C(=O)c1ccccc1`, the max response, negative = inhibition is -0.876% (inactive).

For `CC(C)CN1C(=O)CN(S(C)(=O)=O)CC1(C)C(=O)NCc1ccccc1` (configuration not stated), the max response, negative = inhibition is 4.65% (inactive).

As for `CCS(=O)(=O)c1cc([N+](=O)[O-])c(Sc2ccccc2N)s1`, the Potency is 23.8 µM (active).

On to `COc1ccc(-c2cc(C(=O)NC(Cc3c[nH]c4ccccc34)C(=O)O)c(C)o2)cc1OC` (configuration not stated), for which the Potency was 13.4 µM (active).

`N#Cc1cccc(CN2CCC(=O)N(CCO)CC2)c1`: the max response, negative = inhibition is -6.69% (inactive).

Take `Cc1onc(C(=O)NN)c1C(=O)N1CCN(C(c2ccccc2)c2ccccc2)CC1`: the max response, negative = inhibition is 1.96% (inactive).

Take `CCOC(=O)c1cnc(SCC(=O)Nc2ccccc2C(=O)OC)nc1N`: the max response, negative = inhibition is 0.561% (inactive).

Consider `Clc1cccc(Cc2c(-c3cccc(Cl)c3)nc3ccc(Cl)cn23)c1`, for which the max response, negative = inhibition was -13.7% (inactive).

On to `Cc1nn(Cc2ccccc2)c(Cl)c1C(=O)OC1CCOC1=O` (configuration not stated), for which the Potency is 21.2 µM (active).

`CC1(C(=O)Nc2ccc3c(c2)OCCO3)CSCC(=O)N1CCOc1ccccc1` (configuration not stated): the max response, negative = inhibition is 0.116% (inactive).

With `CN1CCN(C(=O)c2ccc(NC(=O)c3ccc(Br)o3)cc2)CC1`, the max response, negative = inhibition is -7.09% (inactive).

Take `COc1ccc(C(=O)Nc2c(Cl)cc(Cl)cc2C(=O)N2CCC(C)CC2)cc1`: the max response, negative = inhibition was -14.4% (inactive).

Turning to `COc1ccc(CNC(=O)c2ccc(-c3cccnc3)c3ccoc23)cc1OC`, the max response, negative = inhibition was -7.35% (inactive).

With `O=C(NCCS(=O)(=O)N1CCN(c2ccccc2)CC1)c1ccco1`, the max response, negative = inhibition is -3.4% (inactive).

For `Oc1cccc2ccc(/C=C/c3ccc(Br)s3)nc12`, the max response, negative = inhibition was -8.23% (inactive).

As to `CS(=O)(=O)C1=NN2C(=N)/C(=C\c3ccc(OCCOc4ccccc4)cc3)C(=O)N=C2S1`, the Potency is 26.7 µM (active).

For the compound `Cc1ccnc(-n2sc3ccccc3c2=O)n1`, the Potency was 3.77 µM (active).

As to `Cc1nc2c(OCc3ccc(Cl)cc3)cccn2c1N(C)Cc1cccs1`, the max response, negative = inhibition is -7.96% (inactive).

Turning to `CCOC(=O)[C@]12CCCC=C1N(CCC1=CCCCC1)C(=O)[C@H](CC(=O)N1CCSCC1)C2`, the max response, negative = inhibition was 1.28% (inactive).

Take `O=C(C[C@H]1C[C@@H]2c3cc(NC(=O)C4CCC4)ccc3O[C@@H]2[C@H](CO)O1)NC1CCCCC1`: the max response, negative = inhibition is -5.12% (inactive).

Consider `Cc1ccc(/C=C2\CCn3c2nc2cc(C(=O)O)ccc2c3=O)c(C)c1`, for which the max response, negative = inhibition is -12.7% (inactive).

On to `COc1cc(/C=C2\C(=N)N3N=C(CC(=O)N4CCOCC4)SC3=NC2=O)cc(OC)c1OC`, for which the max response, negative = inhibition is -14.2% (inactive).

Regarding `Nc1nc2ncccn2c1-c1ccccc1`, the max response, negative = inhibition was -5.06% (inactive).

As for `COC(=O)c1nc(NC(=O)c2ccc(F)cc2)n[nH]1`, the Potency was 15 µM (active).

On to `CC(C)(C)C(=O)c1cnc(Nc2ccccc2)s1`, for which the max response, negative = inhibition is -4.38% (inactive).

Regarding `O=C(C1CC(=O)N(c2ccc(F)cc2)C1)N1CCN(c2ccccc2)CC1` (configuration not stated), the Potency was 18.9 µM (active).

Turning to `CCN1C(=O)[C@@H]2[C@@H]3CN(S(=O)(=O)c4ccccc4C)[C@@H](c4ccc(Cl)cc4)[C@@H]3C(=O)C[C@@H]2C1=O`, the max response, negative = inhibition was -4.29% (inactive).

As for `CCOc1ccc(-c2nc(C)sc2CC(=O)O)cc1`, the max response, negative = inhibition was -0.634% (inactive).

With `c1ccc(-c2cc(N3CCCCC3)c3ccccc3n2)cc1`, the max response, negative = inhibition was -13.3% (inactive).

For `COc1cc(C(O)c2nc(-c3cnn(C)c3)cs2)ccc1F` (configuration not stated), the max response, negative = inhibition is -2.35% (inactive).

Turning to `COc1cccc(NC(=O)N(C)C[C@@H]2Oc3ncc(Br)cc3C(=O)N([C@@H](C)CO)C[C@H]2C)c1`, the max response, negative = inhibition is -14.8% (inactive).

With `COc1ccc(N2CCN(C(=O)Cn3cnc4sc(C)c(S(=O)(=O)N5CCOCC5)c4c3=O)CC2)cc1`, the max response, negative = inhibition was -11.3% (inactive).

For the compound `Cc1ccnc(SC2CC(=O)N(c3ccccc3)C2=O)n1` (configuration not stated), the max response, negative = inhibition was -15.5% (inactive).

Regarding `CCc1nnc(NS(=O)(=O)c2ccc(NC(=S)NC(=O)c3cccs3)cc2)s1`, the Potency is 18.9 µM (active).

For the compound `Brc1ccc(-c2nn[nH]n2)cc1`, the Potency is 23.8 µM (active).

For the compound `COc1ccc(CCNC(=O)Cn2c(=O)n(CC3CCCO3)c(=O)c3ccccc32)cc1OC` (configuration not stated), the max response, negative = inhibition was -13.3% (inactive).

`COCCn1c(SCC(=O)Nc2nc(C)cs2)nnc1C(C)C`: the max response, negative = inhibition was -12.4% (inactive).

With `COc1ccc(OCc2nnc3n2N=C(c2ccccc2)C(CC(=O)O)S3)cc1` (configuration not stated), the Potency is 1.5 µM (active).

As to `Oc1c(C(c2ccccn2)N2CCOCC2)ccc2cccnc12` (configuration not stated), the Potency is 9.47 µM (active).

Turning to `CCCCn1c(SCC(=O)N2CCOCC2)nc2c1c(=O)n(C)c(=O)n2C`, the max response, negative = inhibition was -13.8% (inactive).

Take `CCn1c(=S)sc2c(=O)n(CC(=O)Nc3ccc(OC)cc3)c(C)nc21`: the Potency was 33.6 µM (active).

`CC1C(=O)N(Cc2cn(Cc3ccco3)nn2)CCS(=O)(=O)N1Cc1ccc(-c2cccc(CO)c2)cc1` (configuration not stated): the max response, negative = inhibition is -3.83% (inactive).

Regarding `CCOC(=O)[C@H]1Nc2ccc(Cl)cc2[C@@H]2[C@H]1C1CC(c3ccccc31)N2C(=O)OCc1ccccc1` (some centres not stated), the max response, negative = inhibition was -10.8% (inactive).

As to `COCCCNc1ccn2nc(-c3ccc(CC(C)C)cc3)cc2n1`, the max response, negative = inhibition is -1.25% (inactive).

Consider `O=C1/C(=C/c2ccc(F)cc2)SC(=S)N1CCCC(=O)N1CCCCC1CCO` (configuration not stated), for which the max response, negative = inhibition is -15.9% (inactive).

Consider `COCCCn1cc(CN2CC(N(C)C)CS2(=O)=O)nn1` (configuration not stated), for which the max response, negative = inhibition is 2.09% (inactive).

Consider `CN(C(=O)COC(=O)c1ccc(Br)o1)c1c(N)n(Cc2ccccc2)c(=O)[nH]c1=O`, for which the max response, negative = inhibition is 2.32% (inactive).

With `COC(=O)C[C@@H]1C=C[C@@H](NS(=O)(=O)c2cccc(OC)c2)[C@@H](CO)O1`, the max response, negative = inhibition is -1.82% (inactive).

`COc1cc(C=NC2CCCCC2)ccc1O`: the max response, negative = inhibition is 4.49% (inactive).

As to `Cc1ccccc1NC(=O)CSC(=O)c1ccccc1`, the Potency was 10.6 µM (active).

As for `COc1ccc(-c2cnc3c(c2)C(=O)N([C@H](C)CO)C[C@@H](C)[C@H](CN(C)Cc2ccccc2)O3)cc1`, the max response, negative = inhibition was -12.1% (inactive).

Turning to `C[C@@H]1CN([C@H](C)CO)C(=O)CCCn2nncc2CO[C@@H]1CN(C)C(=O)OCc1ccccc1`, the max response, negative = inhibition is -21.8% (inactive).

`CCc1ccc(C2C(C#N)=C(N)N(N3CCOCC3)C3=C2C(=O)CC(C)(C)C3)s1` (configuration not stated): the Potency was 26.7 µM (active).

In the case of `CCOc1ccc(C(=O)COC(=O)c2ccc(-n3cnnn3)cc2)cc1`, the max response, negative = inhibition was 2.47% (inactive).

In the case of `Cc1cccc(-c2cnc(C(O)c3cc(C)cc(C)c3)[nH]2)c1` (configuration not stated), the max response, negative = inhibition is -12% (inactive).

With `CC(C)OCCCNC(=O)CN1C(=O)/C(=C/c2ccccc2F)Oc2ccccc21`, the Potency is 26.7 µM (active).

Turning to `CCCn1c(SCC(N)=O)nnc1C(C)C`, the max response, negative = inhibition is -6.68% (inactive).

`CCc1nc2c(OCCC3CCCCC3)cccn2c1N(C)C(=O)c1ccco1`: the max response, negative = inhibition is -5.85% (inactive).

Turning to `O=C1NC[C@@H](CCCCN2CCN(CCc3ccc(O)cc3)C(=O)C2=O)N(CC2CCCCC2)C1=O`, the max response, negative = inhibition was -8.33% (inactive).

As to `CNc1cncc(-c2cccc(C(=O)N3CCOCC3)c2)n1`, the max response, negative = inhibition was -3.85% (inactive).

Take `CCCCN1CC(N2CCN(Cc3cccc(C)c3)CC2)CS1(=O)=O` (configuration not stated): the max response, negative = inhibition is -2.99% (inactive).

As for `Cc1nc(C(=O)N2CCCC(C(=O)c3ccc(Cl)cc3)C2)cs1` (configuration not stated), the Potency was 26.7 µM (active).

For the compound `O=C(COc1ccc(Cl)cc1[N+](=O)[O-])N1CCCCC1`, the max response, negative = inhibition was -4.72% (inactive).

As for `CC1(C)Cc2ccccc2-c2[nH]c(=S)[nH]c(=O)c21`, the max response, negative = inhibition is -13.9% (inactive).

As for `COc1ccc(C(=O)CSc2n[nH]c(N)n2)cc1`, the Potency was 26.7 µM (active).

For `N#CC1=C(N)N(c2ccccc2)C2=C(C(=O)CCC2)C1c1ccccc1` (configuration not stated), the max response, negative = inhibition is -0.426% (inactive).
